Experimental data from PubChem BioAssay.
Activity calls are given as the source filed them. Unless noted, the rule behind the calls is not given here.

Columns and labels:
[1] = tested on: Wnt5a (protein binding on small-molecule microarray); assay: Wnt5a binders on small-molecule microarray, primary screen, biophysical, 635/667 nm fluorescence (AID 1142); conditions: 635 nm fluorescence, higher = more signal;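 note: fluorescence read at 667 nm with signal to noise per printed feature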
[2] = cell viability in Huh7 cells, primary screen, cytotoxicity control for HCV replication inhibitor project, CellTiter-Glo luminescence, basal, 48 h (AID 1143); conditions: Huh7 HCV replicon, higher = more signal, called active from +8 up or from −8 down;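 note: Huh7 hepatoma cells carrying a hepatitis C replication reporter with no stimulus; test concentration not given here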
[3] = P. aeruginosa biofilm formation inhibitors, primary screen, PAO1 strain, BacTiter-Glo luminescence, LB-PBS (AID 1144); conditions: 12 h, higher = more signal
[4] = CREB reporter modulators without forskolin, primary screen, cell-based, PC12, CRE-LacZ reporter, unstimulated (AID 1145); conditions: no forskolin, luminescence, 4.5 h, higher = more signal, called active from +8 up or from −8 down
[5] = CREB reporter modulators under forskolin, primary screen, cell-based, PC12, CRE-LacZ reporter, forskolin-stimulated (AID 1146); conditions: luminescence, 4.5 h, higher = more signal, called active from +8 up or from −8 down;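 note: PC12 cells with 6xCRE LacZ reporter stimulated by forskolin 10 µM; beta-galactosidase reporter signal reflecting CREB driven transcription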
[6] = target: Streptavidin (Streptomyces avidinii) (UniProt P22629); assay: streptavidin binders on small-molecule microarray, primary screen, artefact control for SMM compound annotation, biophysical, 635/667 nm fluorescence (AID 1147); conditions: streptavidin binding, higher = more signal;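 note: signal reflects streptavidin binding to arrayed compounds as a control protein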
[7] = small-molecule binders of probe aInhba, primary screen, biochemical, small-molecule microarray, 635/667 nm fluorescence (AID 1148); conditions: higher = more signal;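 note: score merges 667nm spot fluorescence with signal-to-noise for antibody binding to printed compounds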
Torsin-1A (Homo sapiens) [8] = target: Torsin-1A (Homo sapiens) (UniProt O14656); assay: torsin A binders from cell lysate, primary screen, small-molecule microarray, wild-type, 635/667 nm (AID 1149); conditions: COS7 hTOR1A-WT lysate, 635 nm fluorescence, higher = more signal
Torsin-1A (Homo sapiens) [9] = target: Torsin-1A (Homo sapiens) (UniProt O14656); assay: small-molecule binders of mutant TOR1A in lysate, primary screen, cell lysate, small-molecule microarray, COS7 lysate, 635/667 nm fluorescence (AID 1150); conditions: COS7 hTOR1A mutant lysate, 635 nm fluorescence, higher = more signal;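 note: score pools 667 nm emission and signal to noise measuring lysate protein binding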
[10] = tested on: Sonic hedgehog protein (Shh); assay: small-molecule binders of Shh protein, primary screen, biochemical, small-molecule microarray, 635/667 nm fluorescence (AID 1151); conditions: small-molecule microarray binding, 635 nm fluorescence; higher = more signal;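 note: Shh protein binding to compounds spotted on small-molecule microarray slides; score combines spot fluorescence intensity with signal-to-noise across triplicate slides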
[11] = E. coli DRC41 culture turbidity changes, primary screen, E. coli filamentation inducer project, strain DRC41, OD650, 48 h (AID 1152);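 note: E. coli MC1000 strain DRC41 lacking acrAB efflux pump and sulA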; conditions: E. coli DRC41 (acrAB sulA), higher = more signal, called active from +8 up or from −8 down
[12] = small-molecule binders of probe aLefty1, primary screen, biochemical, small-molecule microarray, 635/667 nm fluorescence (AID 1153); conditions: higher = more signal;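 note: score merges spot fluorescence with signal-to-noise ratio from the scanned slide images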
[13] = PSAC antagonists in infected red cells, primary screen, cell-based, P. falciparum Indochina, OD700, 1 h (AID 1154); conditions: P. falciparum Indochina infected RBC osmotic lysis, higher = more signal, called active from +8 up or from −8 down
[14] = PSAC antagonists in infected red cells, primary screen, cell-based, P. falciparum Indochina, OD700, 2 h (AID 1155);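 note: lysis reports solute entry through the parasite surface anion channel PSAC; channel blockers reduce lysis of infected cells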; conditions: P. falciparum Indochina infected erythrocytes, osmotic lysis OD700; higher = more signal, called active from +8 up or from −8 down
[15] = osmotic lysis modulators in infected erythrocytes, primary screen, PSAC antagonist project, cell-based, P. falciparum Indochina, OD700, 3 h (AID 1156); conditions: higher = more signal, called active from +8 up or from −8 down
[16] = PSAC antagonists in infected red cells, primary screen, cell-based, P. falciparum Indochina, OD700, 18 h (AID 1157); conditions: P. falciparum Indochina infected erythrocytes, osmotic lysis OD700, 18 h; higher = more signal, called active from +8 up or from −8 down
[17] = modulators of S6 phosphorylation in cells, primary screen, cell-based, A549, cytoblot, luminescence, serum-stimulated (AID 1158); conditions: A549 phospho-S6 cytoblot, 5 h, higher = more signal;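 note: serum-stimulated A549 lung adenocarcinoma cells; signal is phosphorylated S6 detected by cytoblot immunostaining with HRP secondary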
[18] = target: NADPH oxidase 2 (Homo sapiens) (UniProt P04839); assay: NOX2-dependent H2O2 signal modulators, primary screen, NOX inhibitor project, cell-based, HEK293-NOX2, PMA-stimulated, Amplex Red fluorescence (AID 1159); conditions: 45 min, higher = more signal, called active from +8 up or from −8 down; note: test concentration not given here
[19] = target: NADPH oxidase 4 (Homo sapiens) (UniProt Q9NPH5); assay: NOX4-dependent H2O2 signal modulators, primary screen, NOX inhibitor project, cell-based, HEK293-NOX4, tetracycline-induced, Amplex Red fluorescence (AID 1160); conditions: 45 min, higher = more signal, called active from +8 up or from −8 down
[20] = target: NADPH oxidase 5 (Homo sapiens) (UniProt Q96PH1); assay: NOX5-dependent H2O2 signal modulators, primary screen, NOX inhibitor project, cell-based, HEK293-NOX5, Amplex Red fluorescence (AID 1161); conditions: HEK293-NOX5, ionomycin, 45 min, higher = more signal
Sequence of NADPH oxidase 5 (Homo sapiens) (Q96PH1 whole entry, looked up): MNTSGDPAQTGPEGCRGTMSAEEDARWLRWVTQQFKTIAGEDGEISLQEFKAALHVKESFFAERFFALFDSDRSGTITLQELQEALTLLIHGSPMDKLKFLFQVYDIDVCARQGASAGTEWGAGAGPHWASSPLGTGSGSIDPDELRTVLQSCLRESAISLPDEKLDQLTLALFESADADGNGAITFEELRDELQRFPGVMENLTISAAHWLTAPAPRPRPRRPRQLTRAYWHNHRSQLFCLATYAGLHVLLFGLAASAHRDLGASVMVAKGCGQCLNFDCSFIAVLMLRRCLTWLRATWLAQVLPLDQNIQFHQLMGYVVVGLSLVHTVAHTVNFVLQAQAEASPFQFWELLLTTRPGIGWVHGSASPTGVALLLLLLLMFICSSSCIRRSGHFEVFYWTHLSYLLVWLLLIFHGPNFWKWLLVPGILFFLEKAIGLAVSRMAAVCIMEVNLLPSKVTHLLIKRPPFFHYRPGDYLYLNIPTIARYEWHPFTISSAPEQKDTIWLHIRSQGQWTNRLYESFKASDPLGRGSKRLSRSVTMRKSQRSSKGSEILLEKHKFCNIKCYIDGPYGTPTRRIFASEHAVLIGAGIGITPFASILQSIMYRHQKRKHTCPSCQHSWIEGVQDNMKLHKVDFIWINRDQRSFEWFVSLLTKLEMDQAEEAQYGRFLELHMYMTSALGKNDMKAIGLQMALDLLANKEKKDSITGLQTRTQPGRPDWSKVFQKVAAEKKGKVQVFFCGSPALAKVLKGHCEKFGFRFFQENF

Sequence of Streptavidin (Streptomyces avidinii) (P22629 whole entry, looked up): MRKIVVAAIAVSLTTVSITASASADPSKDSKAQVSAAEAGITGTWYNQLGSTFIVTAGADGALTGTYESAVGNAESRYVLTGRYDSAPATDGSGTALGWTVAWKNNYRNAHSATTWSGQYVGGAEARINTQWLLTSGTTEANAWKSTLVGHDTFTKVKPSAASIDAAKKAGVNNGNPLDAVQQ
Sequence of NADPH oxidase 4 (Homo sapiens) (Q9NPH5 whole entry, looked up): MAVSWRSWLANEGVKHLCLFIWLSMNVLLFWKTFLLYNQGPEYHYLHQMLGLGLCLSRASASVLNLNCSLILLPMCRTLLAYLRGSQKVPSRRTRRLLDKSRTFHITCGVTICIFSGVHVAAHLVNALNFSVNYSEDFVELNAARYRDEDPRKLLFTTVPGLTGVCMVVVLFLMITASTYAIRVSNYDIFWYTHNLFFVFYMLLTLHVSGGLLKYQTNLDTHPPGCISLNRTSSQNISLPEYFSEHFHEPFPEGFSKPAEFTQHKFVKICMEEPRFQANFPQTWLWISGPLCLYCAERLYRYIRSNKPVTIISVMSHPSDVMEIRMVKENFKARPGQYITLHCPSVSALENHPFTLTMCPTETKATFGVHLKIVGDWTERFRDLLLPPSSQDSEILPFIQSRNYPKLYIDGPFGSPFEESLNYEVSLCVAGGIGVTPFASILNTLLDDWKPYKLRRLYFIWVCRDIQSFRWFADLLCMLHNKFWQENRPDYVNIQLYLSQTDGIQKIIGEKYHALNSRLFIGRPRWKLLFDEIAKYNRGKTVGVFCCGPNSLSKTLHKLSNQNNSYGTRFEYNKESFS
Sequence of NADPH oxidase 2 (Homo sapiens) (P04839 whole entry, looked up): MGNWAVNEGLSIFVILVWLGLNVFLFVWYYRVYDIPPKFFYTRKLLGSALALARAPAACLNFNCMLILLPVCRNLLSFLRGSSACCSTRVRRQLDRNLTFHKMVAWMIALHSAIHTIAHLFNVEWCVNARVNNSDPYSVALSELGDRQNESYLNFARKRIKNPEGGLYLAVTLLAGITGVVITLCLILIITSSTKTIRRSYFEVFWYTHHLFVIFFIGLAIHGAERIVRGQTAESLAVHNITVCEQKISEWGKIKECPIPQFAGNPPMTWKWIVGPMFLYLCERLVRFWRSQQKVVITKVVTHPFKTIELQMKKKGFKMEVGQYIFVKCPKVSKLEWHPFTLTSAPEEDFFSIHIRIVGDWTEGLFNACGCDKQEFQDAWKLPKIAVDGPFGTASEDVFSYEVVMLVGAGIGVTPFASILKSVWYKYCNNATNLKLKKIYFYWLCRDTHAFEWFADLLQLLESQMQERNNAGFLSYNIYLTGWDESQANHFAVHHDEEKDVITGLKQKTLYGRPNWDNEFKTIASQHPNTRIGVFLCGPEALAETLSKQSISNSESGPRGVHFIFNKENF
Sequence of Torsin-1A (Homo sapiens) (O14656 whole entry, looked up): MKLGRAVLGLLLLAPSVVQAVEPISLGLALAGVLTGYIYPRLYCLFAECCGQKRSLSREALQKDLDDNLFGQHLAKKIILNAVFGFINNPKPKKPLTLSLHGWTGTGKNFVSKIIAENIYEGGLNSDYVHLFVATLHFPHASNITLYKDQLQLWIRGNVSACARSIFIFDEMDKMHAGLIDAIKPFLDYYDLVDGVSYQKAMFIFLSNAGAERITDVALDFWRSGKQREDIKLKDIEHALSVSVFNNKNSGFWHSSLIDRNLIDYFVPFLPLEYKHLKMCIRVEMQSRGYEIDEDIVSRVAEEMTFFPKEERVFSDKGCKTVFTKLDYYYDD

Row | Structure (SMILES) | composite z-score [1] | z-score [2] | z-score [3] | z-score [4] | z-score [5] | composite z-score [6] | composite z-score [7] | composite z-score (Torsin-1A (Homo sapiens) [8]) | composite z-score (Torsin-1A (Homo sapiens) [9]) | composite z-score [10] | z-score [11] | composite z-score [12] | z-score [13] | z-score [14] | z-score [15] | z-score [16] | z-score [17] | z-score [18] | z-score [19] | z-score [20]
1 | NC(=O)NCC#Cc1ccc2c(c1)[C@]1(C(=O)N2)[C@H](c2ccc(OCCO)cc2)N2[C@H](c3ccccc3)[C@H](c3ccccc3)OC(=O)[C@H]2[C@@H]1C(=O)N1CCCCCCC1 | 1.4 | 0.132 (inactive) | 0.848 (inactive) | -0.0515 (inactive) | 0.449 (inactive) | 3.11 | 1.93 | 0.533 | 1.02 | 1.35 | -1.89 (inactive) | 2.86 | 4.46 (inactive) | 1.05 (inactive) | 0.323 (inactive) | 0.565 (inactive) | -0.0231 | 1.9 (inactive) | 1.15 (inactive) | 0.333
2 | CCCNC(=O)[C@@]1(Sc2ccc(C)cc2)CC(=O)N(Cc2ccccc2)[C@@H]1c1ccc(CO)cc1I | 0.308 | -1.81 (inactive) | 0.029 (inactive) | 0.0655 (inactive) | 1.08 (inactive) | 0.203 | -0.0221 | 0.123 | 0.485 | 1.96 | -0.383 (inactive) | -0.0573 | 6.23 (inactive) | 0.815 (inactive) | -0.713 (inactive) | 0.206 (inactive) | -0.374 | 1.04 (inactive) | -1.94 (inactive) | 1.79
3 | C=C(/C(=C/C[C@@H](OC(=O)c1ccncc1)c1cccc(OCCO)c1)c1cc(C(=O)OC)ccc1OC)C(C)C | -0.0958 | -1.82 (inactive) | -0.634 (inactive) | 26.8 (active) | -1.07 (inactive) | 0.179 | -0.0695 | 0.227 | 0.868 | 1.64 | 0.987 (inactive) | 0.649 | 15 (active) | 3.01 (inactive) | 2.43 (inactive) | 1.04 (inactive) | 0.421 | 2.05 (inactive) | 1.09 (inactive) | -0.951
4 | COCCOC(=O)N1C(=O)[C@@]2(c3cc(C#Cc4ccc(OC)cc4)ccc31)[C@H](c1ccc(OCCO)cc1)N1[C@H](c3ccccc3)[C@H](c3ccccc3)OC(=O)[C@H]1[C@@H]2C(N)=O | 0.41 | -2.73 (inactive) | 0.854 (inactive) | -1.15 (inactive) | -1.28 (inactive) | 0.879 | 0.187 | 0.428 | 0.835 | 1.96 | 0.629 (inactive) | 0.291 | 5.54 (inactive) | 2.19 (inactive) | 0.528 (inactive) | 0.924 (inactive) | -0.141 | 1.49 (inactive) | 1.03 (inactive) | 1.85
5 | C=CCC(OC(C)=O)[C@@H]1[C@@H](N(Cc2ccc(-c3ccccc3)cc2)C(=O)Cc2ccc(OC)cc2)c2cc(OCCCO)ccc2N1C(=O)c1ccc(-c2ccccc2)cc1 (stereo not given in full) | 0.0546 | -1.56 (inactive) | 0.148 (inactive) | 1.34 (inactive) | -0.522 (inactive) | -0.0206 | -0.0018 | 0.0765 | 0.0644 | 1.16 | 0.769 (inactive) | 0.587 | 1.09 (inactive) | 0.969 (inactive) | 0.0304 (inactive) | 0.406 (inactive) | 1 | 0.713 (inactive) | 0.878 (inactive) | 2.49
6 | C=CCOC(=O)[C@@H]1[C@H]2C(=O)O[C@H](c3ccccc3)[C@H](c3ccccc3)N2[C@H](c2ccc(OCCOC(=O)[C@@H]3C[C@@H]4C(=O)N5CCC[C@H]5C(=O)N4[C@@H]3c3cccc(OCCO)c3)cc2)[C@@]12C(=O)Nc1ccc(I)cc12 | 0.667 | -1.77 (inactive) | -0.49 (inactive) | -1.2 (inactive) | -0.725 (inactive) | 0.161 | -0.0221 | 0.85 | 0.623 | 2.01 | 0.745 (inactive) | -0.462 | 3.47 (inactive) | 1.87 (inactive) | 3.63 (inactive) | 0.938 (inactive) | 0.198 | 1.82 (inactive) | 1.64 (inactive) | 1.73
7 | C=C(COC)/C(=C/C[C@@H](OC(=O)c1ccncc1)c1cccc(OCCO)c1)c1cc(C(=O)OC)ccc1OC | 0.996 | -8.13 (active) | -0.0417 (inactive) | 23.7 (active) | -0.376 (inactive) | -0.0673 | 0.709 | 2.64 | 1.49 | 2.11 | 0.701 (inactive) | 0.0698 | 8.82 (active) | 4.64 (inactive) | -3.3 (inactive) | 1.53 (inactive) | -0.88 | -3.02 (inactive) | -0.817 (inactive) | -1.23
8 | [N-]=[N+]=Nc1ccccc1[C@H]1OC(c2ccc(OCCCO)cc2)=N[C@@]1(Cc1ccccc1)C(=O)NCc1ccccc1 | 0.821 | -5.4 (inactive) | -0.638 (inactive) | -0.16 (inactive) | -1.26 (inactive) | 0.501 | 0.0301 | 0.104 | 0.383 | -0.272 | 1.74 (inactive) | 0.512 | 33.5 (active) | 26.9 (active) | 1.22 (inactive) | 2.33 (inactive) | 2.03 | -2.35 (inactive) | -0.275 (inactive) | -1.3
